Measurements reported in publication PMC4336329 (PLoS ONE, 2015).
About 14,000 (4.5%) of roughly 310,000 compounds showed an effect of 50% or more. Effects have a minus sign here. For the sample, strong results were picked, then their nearest neighbours and some compounds at random.

target: human ether-à-go-go-related gene (hERG) potassium channel (human, UniProt Q12809); assay: primary screen, population patch clamp on CHO cells stably expressing hERG; higher = less effect of the substance
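Further: peak tail current of the secondary pulse compared with the same well before compound.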

Chain of human ether-à-go-go-related gene (hERG) potassium channel (Q12809 whole entry, looked up): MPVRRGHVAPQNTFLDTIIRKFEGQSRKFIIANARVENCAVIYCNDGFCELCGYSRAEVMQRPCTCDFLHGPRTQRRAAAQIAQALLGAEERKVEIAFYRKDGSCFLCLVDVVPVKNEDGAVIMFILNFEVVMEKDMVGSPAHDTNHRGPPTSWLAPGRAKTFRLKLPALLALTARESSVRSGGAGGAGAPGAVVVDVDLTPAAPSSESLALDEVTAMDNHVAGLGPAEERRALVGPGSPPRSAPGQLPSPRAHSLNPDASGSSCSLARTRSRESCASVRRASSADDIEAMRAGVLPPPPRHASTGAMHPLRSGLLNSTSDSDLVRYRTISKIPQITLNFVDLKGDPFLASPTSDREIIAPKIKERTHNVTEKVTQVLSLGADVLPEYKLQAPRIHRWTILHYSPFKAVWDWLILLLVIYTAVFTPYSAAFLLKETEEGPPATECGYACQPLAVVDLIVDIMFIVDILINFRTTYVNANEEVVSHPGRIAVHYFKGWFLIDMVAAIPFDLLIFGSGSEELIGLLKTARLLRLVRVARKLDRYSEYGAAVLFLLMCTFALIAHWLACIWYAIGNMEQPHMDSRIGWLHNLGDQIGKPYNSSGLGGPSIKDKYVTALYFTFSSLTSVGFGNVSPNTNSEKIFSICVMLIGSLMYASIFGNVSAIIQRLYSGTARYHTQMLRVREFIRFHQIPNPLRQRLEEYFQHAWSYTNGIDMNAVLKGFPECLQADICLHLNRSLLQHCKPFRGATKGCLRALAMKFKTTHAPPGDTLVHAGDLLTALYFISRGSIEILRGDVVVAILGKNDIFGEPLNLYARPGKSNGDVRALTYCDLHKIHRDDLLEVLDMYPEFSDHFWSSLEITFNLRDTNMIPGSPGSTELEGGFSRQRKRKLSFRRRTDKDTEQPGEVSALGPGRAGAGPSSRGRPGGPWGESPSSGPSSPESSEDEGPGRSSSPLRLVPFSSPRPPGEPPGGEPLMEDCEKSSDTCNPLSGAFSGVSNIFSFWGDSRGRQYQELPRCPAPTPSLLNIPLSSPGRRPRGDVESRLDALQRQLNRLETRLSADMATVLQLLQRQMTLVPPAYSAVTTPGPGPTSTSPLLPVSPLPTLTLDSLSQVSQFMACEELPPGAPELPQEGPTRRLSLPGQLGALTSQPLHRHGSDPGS

Row | SMILES | hERG current change (%, negative = inhibition) at 10uM [%]
1 | CC(C(=O)NCc1cccnc1)N1C(=O)c2ccccc2C1=O (centres unmarked) | 17.4
2 | Cc1ccc(NC(=O)COC(=O)c2ccc(F)cc2Cl)c(Br)c1 | 14.1
3 | CCN(CC)CCNC(=O)COc1ccc(OC)cc1.Cl | -9.07
4 | Cc1cc(C(=O)NNC(=O)c2cccs2)c(C)o1 | 7.06
5 | CCOC(=O)c1sc(NC(=O)COC(=O)CNC(=O)c2ccco2)c(C(=O)OCC)c1C | 4.08
6 | CC(=O)N/N=C(\C)c1ccc2c(c1)OCCO2 | 11
7 | Cc1cc(NC(=O)CSc2nnc(-c3ccco3)n2Cc2ccco2)no1 | -24.7
8 | CCOc1ccc(NCc2nnc(SCC(=O)Nc3cc(C)on3)n2-c2ccc(OC)cc2)cc1 | -4.02
9 | CCOc1ccc(C(=O)Nc2ccccc2N2CCOCC2)cc1 | -5.52
10 | CN1CCN(C(c2ccc(F)cc2)c2nnnn2Cc2cccs2)CC1.Cl (centres unmarked) | -21
11 | CCN1C(=S)N[C@@H](c2ccccc2)C(C(=O)OC)=C1C | 14.8
12 | O=C(NCCCC1CCCC1)C1CCC(=O)N(Cc2ccc(Cl)cc2)C1 (centres unmarked) | -61.4
13 | CC(NC(=O)COC(=O)c1cn(-c2ccccc2)nc1-c1cccs1)c1ccccc1 (centres unmarked) | 0.115
14 | OCCOCCn1c(-c2ccccc2)nc(=S)c2c1CCCC2 | 9.34
15 | COc1ccc(CN2CCN(Cc3ccc(C)cc3)CC2)c(OC)c1.O=C(O)C(=O)O | -70.3
16 | CSc1ccc(NC(=O)NCCCN2CCN(c3ccccc3F)CC2)cc1 | -55.1
17 | O=C(CSc1nnnn1-c1ccc2c(c1)OCCO2)N1CCN(C(=O)c2ccco2)CC1 | -16.6
18 | N/C(=N\S(=O)(=O)c1ccccc1)c1ccc([N+](=O)[O-])cc1 | -30
19 | CCN1CCCC1CNCc1cccc(OC)c1OCc1ccccc1F.Cl (centres unmarked) | -54.4
20 | CN(C)CCCNC(=O)c1ccc(Cl)c(S(=O)(=O)N2CCCCCC2)c1.Cl | -72.4
21 | COC(=O)c1ccc(CSc2nnc(NC(=O)C3CC(=O)N(Cc4ccc(C)cc4)C3)s2)cc1 (centres unmarked) | 8.78

Row | SMILES | hERG current change (%, negative = inhibition) at 10uM [%]
22 | O=C(/C=C/c1ccco1)N/C(=C\c1ccco1)C(=O)NCCc1nc2ccccc2[nH]1 | -22.6
23 | CC(C)Cn1c(N)c(C(=O)COC(=O)Cc2cccs2)c(=O)n(C)c1=O | -51.7
24 | CCN1CCn2c3c(c4cc(C)ccc42)CCCC31 (centres unmarked) | -54.2
25 | CC1(C)Cn2c(nnc2-c2ccccc2)S1 | 14.1
26 | CC1CCCCC1NC(=O)CCCn1c(=S)[nH]c2ccsc2c1=O (centres unmarked) | 12.9
27 | CCc1cc2c(=O)c(-c3nc4ccccc4n3C)c(C)oc2c(CN2CCN(C)CC2)c1O | 14.3
28 | CCc1c(C(=O)Nc2cc(C)cc(C)c2)[nH]c(C)c1C(C)=O | 12.7
29 | Cn1c(NC(=O)C2c3ccccc3Oc3ccccc32)cc(=O)n(C)c1=O | -3.72
30 | CN(C)CCCSc1nc(-c2ccccc2)nc2c1CCC2 | -50.3
31 | O=C(c1cc(-c2ccccc2Cl)nc2ccccc12)N1CCC1 | -12.4
32 | COC(=O)CN1C(=O)Nc2ccc(C)cc2C1c1ccccc1 (centres unmarked) | 14.3
33 | Cn1c(N2CCCC2)nc2c1c(=O)n(Cc1ccc(Cl)cc1)c(=O)n2C | -68.6
34 | CCCCOC(=O)Nc1nc2ccc([N+](=O)[O-])cc2s1 | 15.1
35 | O=C(c1cc2cc(F)ccc2[nH]1)N1CCN(c2ccc(F)cc2)CC1 | -4.93
36 | CCCN(CCC)CCCNC(=O)C1CCC(CNS(=O)(=O)c2cccc3nsnc23)CC1 (centres unmarked) | -10.1
37 | COc1ccc(COCC(O)CN2CCc3ccccc3C2)cc1OC.Cl (centres unmarked) | 1.52
38 | Cc1cc(C(=O)Nc2ccc(S(=O)(=O)N3CCCC3)cc2)no1 | 23.6
39 | Cl.Fc1ccc(-c2ccc(CNCc3ccccn3)o2)cc1 | -25.4
40 | O=C1c2ccccc2C(=O)N1CCSc1nnc(-c2ccco2)n1Cc1ccccc1 | -72.8
41 | COCCN=C1N[C@@H](c2cccc(C(F)(F)F)c2)C(C(=O)OC)=C(C)N1Cc1ccccc1 | -11.9
42 | COc1ccc(NC(=S)NC(=O)C2CCC2)cc1 | 7.29

Row | SMILES | hERG current change (%, negative = inhibition) at 10uM [%]
43 | COc1cccc(NC(=O)CSc2nc3c([nH]c4ccccc43)c(=O)n2C)c1 | 16.4
44 | CCCCN(CCCC)CCCNC(=O)C12CN(Cc3ccccc3)CC1C(c1cccc([N+](=O)[O-])c1)=NO2 (centres unmarked) | -80.6
45 | COc1ccc2c(c1)[nH]c1c(C)nccc12.Cl | -28
46 | Nc1nonc1-n1nnc(C(=O)N/N=C/c2cccc(O)c2)c1CN1CCCC1 | 7.84
47 | COc1cc(C(=O)OC(C)C(=O)Nc2ccc3c(c2)OCO3)ccc1OCc1c(C)noc1C (centres unmarked) | 15.8
48 | Clc1nc(-c2ccccc2)ncc1Oc1ccccc1 | 14.6
49 | CC(C)C12CCC(C(=O)O)C(C1)C(=O)O2 (centres unmarked) | 13.9
50 | CCCn1c(N)c(C(=O)COC(=O)CNC(=O)c2ccc(C)c(C)c2)c(=O)n(C)c1=O | -78.1
51 | COc1ccc(C2Nc3ccccc3C(=O)N2Cc2ccccc2)cc1 (centres unmarked) | 3.75
52 | S=c1nc(NCCc2ccccc2Cl)c2ccccc2[nH]1 | 20
53 | N#Cc1cnn2c(-c3cccc([N+](=O)[O-])c3)ccnc12 | -52.7
54 | Cc1ccc(CCNC(=O)C(C)n2nc(C)c3c(C)n(-c4ccccc4)nc3c2=O)cc1 (centres unmarked) | -36.3
55 | O=C(Nc1ccnn1C1CCN(CC(O)CO)CC1)C1CCCC1 (centres unmarked) | 11.4
56 | CCOc1ccc(CCNC(=O)C(O)c2ccccc2)cc1 (centres unmarked) | 4.11
57 | Nc1ncc(Br)cc1S(=O)(=O)NCCC(=O)N1CCN(c2ncccn2)CC1 | -25.6
58 | O=C(c1ccc([N+](=O)[O-])cc1)N1CCSC1c1ccc(Br)cc1 (centres unmarked) | -64.2
59 | COc1ccc(-c2cc(=NCC(=O)O)c3ccccc3o2)cc1.[O-][Cl+3]([O-])([O-])O | -31.5
60 | O=C1NC(=O)C(CCc2ccncc2)(CCc2ccncc2)C(=O)N1C1CCCCC1 | -75.3
61 | COc1ccc(-c2c[n+]3c(n2-c2ccccc2)SCC3)cc1.[Br-] | -45.7
62 | COc1ccc(C2c3ccc(O)cc3Oc3ncn(CCN4CCOCC4)c(=N)c32)cc1 (centres unmarked) | -28.1
